Data published in PubChem BioAssay (NCATS).
Records with an inconclusive call do not appear. Activity calls are given as the source filed them. Calls come from the whole dose curve; as a rule, active = well fitted inhibition curve with a large enough effect; inconclusive = small, poorly fitted or top-dose-only effect; inactive = no such curve, though single readings can be large or run the other way.

assay: Counterscreen for APE1 Inhibitors: Fluorescent Dye Displacement Validation Assay (AID 1707); conditions: fluorescent dye displacement from DNA; series mostly up to 57.1 µM
Description: In order to distinguish true inhibitors of DNA-processing enzymes from promiscuous DNA-binding compounds among screening assay hits, we developed a homogeneous and miniaturized assay based on fluorescent dye displacement test as originally described by Tse and Boger (Accounts of Chemical Research (2004) 37: 61-69). The assay is based on the strong enhancement of fluorescence when Thiazole Orange (ThO) binds to double-stranded DNA: conversely, in the presence of a DNA-binding compound, Thiazole Orange is displaced from the DNA and its fluorescence is reduced.
Buffer. 50 mM Tris-HCl (pH7.5) containing 50mM NaCl, 2 mM MgCl2, and 0.01% Tween-20.
Buffer containing 250 nM ThO in columns 3 and 4 as negative control (no dsDNA).
Reaction mixture: 250 nM ThO and 50 nM dsDNA at final concentration dispensed throughout the plate: in columns 1, 2, 5-48. Column 1 is neutral (100% activity).
5''TAMRA- TC ACC FTC GTA CGA CTC
3'' AG TGG GAG CAT GCT GAG
where F denotes tetrahydrofuran.
Control: Pintool transfer of control compound WB64 (W4761, Sigma-Aldrich) to column 2 of all assay plates as a two-fold 16-point dilution in duplicate (concentration range 5.75 uM - 0.175 nM).
Four uL of reaction mixtures were dispensed to 1536-well Greiner black solid bottom plates. Compounds (23 nL) were transferred […] in order to measure the endpoint fluorescence using 480 nm excitation and 540 nm emission fluorescence protocol.

Which outcome does the source give for `CCCCC/C=C\C/C=C\C/C=C\C/C=C\CCCC(=O)NCC(=O)O` here?
Its outcome is “inactive”.

With `Cn1c(=O)c2[nH]cnc2n(C)c1=O` as the compound, how does the outcome read?
Its outcome is “inactive”.

Which outcome does the source give for `C[C@]12CCC(=O)C=C1CC[C@@H]1[C@@H]2CC[C@]2(C)C(=O)CC[C@@H]12` here?
The outcome was “inactive”.

With `CC(C)N(CCC(C(N)=O)(c1ccccc1)c1ccccn1)C(C)C` (centres undefined) as the compound, how does the outcome read?
The outcome was “inactive”.

Which outcome does the source give for `CC(C)(C)NCC(O)c1ccccc1Cl` (centres undefined) here?
The outcome was “inactive”.

With `CCC1(c2ccc(N)cc2)CCC(=O)NC1=O` (centres undefined) as the compound, how does the outcome read?
Its outcome is “inactive”.

With `O=C(O)CCCc1ccc(N(CCCl)CCCl)cc1` as the compound, how does the outcome read?
Its outcome is “inactive”.

With `CC(NC(C)(C)C)C(=O)c1cccc(Cl)c1` (centres undefined) as the compound, how does the outcome read?
The outcome was “inactive”.

With `C=C(C)[C@H]1CN[C@H](C(=O)O)[C@H]1CC(=O)O` as the compound, how does the outcome read?
Its outcome is “inactive”.

With `CN1C(=O)CCS(=O)(=O)C1c1ccc(Cl)cc1` (centres undefined) as the compound, how does the outcome read?
Its outcome is “inactive”.

Which outcome does the source give for `O=P1(N(CCCl)CCCl)NCCCO1` (centres undefined) here?
Its outcome is “inactive”.

Which outcome does the source give for `CC(C)c1cccc(C(C)C)c1O` here?
Its outcome is “inactive”.

For `O=c1[nH]oc2c1CCNC2`, which outcome is on record?
The outcome was “inactive”.

With `NCCc1ccc(O)cc1` as the compound, how does the outcome read?
Its outcome is “inactive”.
